Screens deposited in PubChem by The Scripps Research Institute Molecular Screening Center.
KLK7 zymogen act: activators of human kallikrein-7 zymogen | P49862 | purified proKLK7, EDANS-DABCYL substrate fluorescence; 100% is mature enzyme control, 0% vehicle | activation, % at 7 µM | actives 0.9% (n = 370,000) | AID 652039;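 active means activation above the mean of all tested compounds plus 3 SD, computed per campaign excluding outliers beyond control limits, cut at about 13% in these data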
ADAM10 inh: inhibitors of human ADAM10; recombinant ADAM10, EDANS/DABCYL FRET peptide cleavage, 3 h; actives 0.62% (n = 370,000); inhibition, % at 7 µM; AID 720582;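 active means inhibition above a per-campaign cutoff equal to the mean of compounds falling between control-based bounds plus 3 SD, cut at about 20% in these data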;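 further: 0% = DMSO wells while the 100% control is not disclosed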
ADAM17 inh: ADAM17 inhibition, QFRET primary screen. recombinant ADAM17, EDANS/DABCYL FRET peptide cleavage. inhibition, % at 6.95 µM. AID 720648. P78536. actives 0.83% (n = 370,000);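 active means inhibition above the mean of compounds lying between control limits plus 3 SD, set per campaign, cut at about 8.5% in these data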;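 further: 0% = DMSO-only wells as the low control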
PLCg1 inh: blocks human PLC-gamma1 enzyme activity; P19174; purified PLC-gamma1, fluorogenic substrate, fluorescence; AID 720700; inhibition, % at 12.2 µM; actives 0.84% (n = 370,000); in the data active means inhibition above about 9.5%
PLC-beta3 inh: PLC-beta3 (human) inhibition, primary screen. inhibition, % at 12.2 µM. Q01970. actives 0.18% (n = 370,000). Purified PLC-beta3, fluorogenic substrate, fluorescence; in the data active means inhibition above about 11%;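 further: 0% = median of compound wells on plate and 100% = full blocker control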
proKLK7 act conf: proKLK7 activation, confirmation; shares compounds with KLK7 zymogen act; purified proKLK7, EDANS-DABCYL substrate fluorescence; scaled: vehicle 0, mature enzyme 100; activation, % at 7 µM; actives 68% (n = 3,200); AID 686949;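 active means activation, as change over the incubation, above the mean of all tested compounds plus 3 SD, cut at about 13% in these data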
EDANS interfere: fluorescence interference counter-screen for KLK7 activators. activation, % at 7 µM. EDANS-DABCYL substrate fluorescence interference, no enzyme, 4 h; solvent 0%, active enzyme control 100%. actives 80% (n = 3,200). shares compounds with KLK7 zymogen act;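 active means activation above the all-compound mean plus 3 SD, ignoring values outside control-based bounds, cut at about 4.8% in these data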;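 further: value is the 4 h activation minus the activation read at time zero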
K7 EDANS ctr: optically interferes with EDANS-DABCYL fluorescence, kallikrein-7 activator counter-screen. shares compounds with KLK7 zymogen act. EDANS-DABCYL peptide fluorescence interference, no enzyme. EC50, µM. actives 20% (n = 250);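 active means compounds that raise the fluorescence signal in this interference counterscreen, with EC50 at or below 10 µM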;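 further: intact quenched peptide substrate alone read at 355 nm excitation and 520 nm emission; signal is fluorescence gain from T0 to T4 after four hours at room temperature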
* = called active by the depositor; i = inactive; . = no result shown. Compounds with a hit are over-represented: about 2.9% of the library has one in this group of screens.

SMILES | KLK7 zymogen act | ADAM10 inh | ADAM17 inh | PLCg1 inh | PLC-beta3 inh | proKLK7 act conf | EDANS interfere | others
O=C(Nc1ccc(NC(=O)c2ccccc2O)cc1)Nc1ccc(F)cc1F | 31* | -73 | -29 | -3 | -9 | 16* | 10* | K7 EDANS ctr=9.7*
CCc1nc2ccc(C(=O)Nc3ccc4c(c3)OCC(=O)N4)cn2c1N(CC)CCOC | 0 | -1 | -1 | -1 | -11 | . | .
O=C(Nc1ccc2nc3ccccc3nc2c1)c1ccc(Br)cc1 | 0 | -8 | -4 | -38 | -53 | . | .
O=C(Cc1ccccc1)N1CCC(Oc2cccnc2)CC1 | 0 | -3 | -3 | 0 | -1 | . | .
Cc1ccc2[nH]c(=O)c3cc(C(=O)NCCN4CCN(C)CC4)sc3c2c1 | 17* | i | -292 | -164 | -226 | -18 | -22
O=C(OCCOc1ccccc1)c1cc(S(=O)(=O)N2CCOCC2)ccc1Cl | 0 | -1 | -1 | 3 | -4 | . | .
COc1ccc(NC(=O)c2cc(S(=O)(=O)N3CCCCC3)ccc2C)cc1S(=O)(=O)N1CCOCC1 | 0 | 2 | 2 | 4 | -4 | . | .
CCCCn1nc2cc(C(=O)NCC3CC3)ccc2c1OCC | 18* | i | -242 | -325 | i | -3 | -5
C[C@@H]1CN([C@@H](C)CO)C(=O)c2cc(C3=CCCCC3)cnc2O[C@H]1CN(C)C(=O)Nc1cccc(F)c1 | 1 | 5 | 2 | 5 | 6 | . | .
CCC(c1nnnn1-c1ccc2c(c1)OCCO2)N1CCN(c2ccccc2OC)CC1 (stereo not drawn) | 0 | -10 | 0 | 1 | 4 | . | .
CCSc1ccc([C@@H]2[C@@H]3C(=O)N(CC)C(=O)[C@@H]3[C@]3(C(=O)OC)CCCCN23)cc1OC | 0 | 6 | -2 | -8 | -9 | . | .
CN1CC(=O)N2[C@@H](C[C@]3(c4c[nH]c5ccccc45)c4ccccc4N(S(=O)(=O)c4ccccc4)[C@H]23)C1=O | . | -3 | -3 | -3 | -5 | . | .
CCNC(=O)/C(C#N)=C/c1c(N2CCN(c3ccccc3)CC2)nc2ccccn2c1=O | 14* | i | -280 | -173 | -232 | 19* | 16* | K7 EDANS ctr=i
Cc1nc2sc(C#N)c(N)c2c2c1CCCC2 | 15* | i | -189 | i | i | 15* | 22*
O=C(NCc1ccc2c(c1)OCO2)c1ccco1 | 1 | 3 | 1 | 0 | 3 | . | .
CC(=O)C1=C(C)N(CC(C)C)C(=S)NC1c1ccc(Br)cc1 (stereo not drawn) | 0 | 0 | -3 | 0 | -1 | . | .
COC(=O)COc1ccc2cc(-c3ccccc3)c(=O)oc2c1 | 102* | i | i | i | i | 68* | 66*
CC(=O)Nc1cccc(-c2cccc3nccn23)c1 | 18* | i | -401 | -304 | -409 | 24* | 27*
O=C(Nc1cccc(C(F)(F)F)c1)C1Cc2c(-c3ccccc3Oc3ccccc3)ccnc2O1 (stereo not drawn) | 0 | 3 | 0 | 3 | 0 | . | .
CCN1CCCC1Cn1cnc2c([nH]c3ccc(OC)cc32)c1=O (stereo not drawn) | 24* | -445 | -154 | -181 | -252 | 9 | 10*
Cc1ccc(C(=O)Nc2ccc3nccnc3c2)cc1 | 13* | i | -241 | -346 | -393 | 45* | 38* | K7 EDANS ctr=9.2*
Cc1ccc(Cn2cc(CN3[C@@H](CC(C)C)COc4cc(Br)ccc4S3(=O)=O)nn2)cc1 | -1 | -14 | -1 | 0 | -1 | . | .
COc1ccc(-c2cn3nc(SCC(=O)NCC4CCCO4)ccc3n2)cc1 (stereo not drawn) | 95* | i | i | i | i | 52* | 70*
COC(=O)C[C@@H]1CC[C@@H]2[C@H](COc3ccc(NC(=O)c4cccc(OC)c4)cc3C(=O)N2C)O1 | 0 | -3 | 1 | -1 | 0 | . | .
CCN(CC)CC(=O)NCc1cc(-c2ccc(OC)cc2)no1 | 0 | 4 | 0 | 2 | 1 | . | .
